# Data: the supplement of paper PMC9446081
# ± gives the standard deviation of the averaged measurements.
# Biological target: MurC (UniProt C4ZRI6)
# Assay: relative enzymatic activity vs untreated control (fraction); higher = less inhibition
# Conditions: 100 µM; incubation time: 2 h at 37 C
# Experimental: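 In vitro enzymatic inhibition assays (ProFoldin kits) for 12 purified essential E. coli enzymes or complexes, each treated with 218 active antibacterial compounds at 100 µM for 2 h at 37°C. Read-outs were fluorescence or absorbance (phosphate detection, dye binding), converted to activity via standard curves and expressed relative to untreated DMSO controls.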
# MurC, sequence (C4ZRI6 whole entry, looked up): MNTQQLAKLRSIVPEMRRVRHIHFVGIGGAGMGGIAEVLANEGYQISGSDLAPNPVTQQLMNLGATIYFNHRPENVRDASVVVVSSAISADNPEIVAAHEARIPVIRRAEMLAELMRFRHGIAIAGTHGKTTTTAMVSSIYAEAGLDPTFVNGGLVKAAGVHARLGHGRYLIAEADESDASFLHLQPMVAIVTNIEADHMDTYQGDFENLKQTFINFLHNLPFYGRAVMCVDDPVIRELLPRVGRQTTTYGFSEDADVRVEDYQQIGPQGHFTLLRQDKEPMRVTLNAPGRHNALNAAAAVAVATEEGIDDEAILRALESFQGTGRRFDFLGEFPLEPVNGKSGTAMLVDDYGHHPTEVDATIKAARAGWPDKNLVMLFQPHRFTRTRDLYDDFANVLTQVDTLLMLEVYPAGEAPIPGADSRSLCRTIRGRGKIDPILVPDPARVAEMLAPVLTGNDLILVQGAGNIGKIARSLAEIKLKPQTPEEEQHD
row,SMILES,relative enzymatic activity
1,N[C@H]1CCN(c2nc3c(cc2F)c(=O)c(C(=O)O)cn3-c2ccc(F)cc2F)C1,0.934 ± 0.034
2,CC1(C)SC2C(N3C(=O)C(c4ccccc4)NC3(C)C)C(=O)N2C1C(=O)[O-].[K+] (stereo not given),0.925 ± 0.025
3,Cc1cc(C2CCCCC2)n(O)c(=O)c1.NCCO,1.18 ± 0.057
4,CN1CCN(c2cc3c(cc2F)c(=O)c(C(=O)O)cn3-c2ccc(F)cc2)CC1.Cl,0.9809 ± 0.0032
5,O=C([O-])CCC(=O)OCC(NC(=O)C(Cl)Cl)C(O)c1ccc([N+](=O)[O-])cc1.[Na+] (stereo not given),1.01 ± 0.081
6,CCOC(=O)CCC(=O)O[C@H]1[C@H](O[C@@H]2[C@@H](C)[C@H](O[C@H]3C[C@@](C)(OC)[C@@H](O)[C@H](C)O3)[C@@H](C)C(=O)O[C@H](CC)[C@@](C)(O)[C@H](O)[C@@H](C)C(=O)[C@H](C)C[C@@]2(C)O)O[C@H](C)C[C@@H]1N(C)C,1.05 ± 0.026
7,CN(C)C1C(O)=C(C(N)=O)C(=O)C2(O)C(O)=C3C(=O)c4c(O)cccc4C(C)(O)C3C(O)C12.Cl (stereo not given),1.09 ± 0.081
8,O=C1NCCN1c1ncc([N+](=O)[O-])s1,1.008 ± 0.01
9,COC(=O)N/N=C/c1ccc([N+](=O)[O-])o1,1.01 ± 0.15
10,CC1CN(c2c(F)c(N)c3c(=O)c(C(=O)O)cn(C4CC4)c3c2F)CC(C)N1 (stereo not given),0.989 ± 0.12
11,O=C(O)c1c(O)c2c([nH]c1=O)CCCC2,0.602 ± 0.36
12,CCCN1C[C@H](C)[C@@H](O)[C@](C)(O)[C@@H](CC)OC(=O)[C@H](C)[C@@H](O[C@H]2C[C@@](C)(OC)[C@@H](O)[C@H](C)O2)[C@H](C)[C@@H](O[C@@H]2O[C@H](C)C[C@H](N(C)C)[C@H]2O)[C@](C)(O)C[C@H]1C,1.02 ± 0.024
13,Cc1cn(C2CC(N=[N+]=[N-])C(CO)O2)c(=O)[nH]c1=O (stereo not given),1.01 ± 0.068
14,NC(C(=O)NC1C(=O)N2C(C(=O)O)=C(Cl)CSC12)c1ccccc1 (stereo not given),0.944 ± 0.023
15,CON=C(C(=O)N[C@@H]1C(=O)N2C(C(=O)O)=C(CSc3nc(=O)c(O)nn3C)CS[C@H]12)c1csc(N)n1,0.751 ± 0.23
16,CO[C@@H]1[C@@H](OC(=O)c2ccc(C)[nH]2)[C@@H](O)[C@@H](Oc2ccc3c(c2C)OC(=O)[C@H](NC(=O)c2[nH]cc(CC(=O)Nc4cc5ccc(O[C@@H]6OC(C)(C)[C@H](OC)[C@@H](OC(=O)c7ccc(C)[nH]7)[C@H]6O)c(C)c5oc4=O)c2C)C3)CC1(C)C,2.26 ± 0.28
17,C=C1c2cccc(O)c2C(=O)C2=C(O)C3(O)C(=O)C(C(N)=O)=C(O)C(N(C)C)C3C(O)C12.Cl (stereo not given),1.079 ± 0.0059
18,Cn1cc(-c2[nH]c3cc(NC(=O)[C@H](N)C4CCCCC4)cc4c3c2C=NNC4=O)cn1,0.943 ± 0.039
19,Cc1cc(=O)c(C(=O)N[C@@H](C(=O)N[C@@H]2C(=O)N3C(C(=O)O)=C(CSc4nnnn4C)CS[C@H]23)c2ccc(O)cc2)c[nH]1,1.18 ± 0.11
20,CON=C(C(=O)N[C@@H]1C(=O)N2C(C(=O)OCOC(=O)C(C)(C)C)=C(C=Cc3scnc3C)CS[C@H]12)c1csc(N)n1,0.769 ± 0.15

row,SMILES,relative enzymatic activity
1,NCCONC(=O)[C@@H]1CC[C@@H]2CN1C(=O)N2OS(=O)(=O)O,0.944 ± 0.034
2,CCn1cc(C(=O)O)c(=O)c2cc(F)c(N3CCN(C(=S)Nc4cc(C(F)(F)F)ccc4Cl)CC3)cc21,1.07 ± 0.069
3,Cc1nnc(SCC2=C(C(=O)[O-])N3C(=O)C(NC(=O)Cn4cnnn4)C3SC2)s1.[Na+] (stereo not given),1.05 ± 0.11
4,COC1(NC(=O)C(C(=O)[O-])c2ccc(O)cc2)C(=O)N2C(C(=O)[O-])=C(CSc3nnnn3C)COC21.[Na+].[Na+] (stereo not given),1.03 ± 0.046
5,CCC=C(C(=O)NC1C(=O)N2C(C(=O)OCOC(=O)C(C)(C)C)=C(COC(N)=O)CSC12)c1csc(N)n1.Cl (stereo not given),0.843 ± 0.14
6,CCN1CCN(c2cc3c(cc2F)c(=O)c(C(=O)O)cn3C2CC2)CC1,0.8357 ± 0.0041
7,Nc1nc(/C(=N/O)C(=O)N[C@@H]2C(=O)N3C(C(=O)O)=C(/C=C4\CCN([C@@H]5CCNC5)C4=O)CS[C@H]23)ns1,0.717 ± 0.24
8,CN(C)C1C(O)=C(C(N)=O)C(=O)C2(O)C(O)=C3C(=O)c4c(O)ccc(Cl)c4C(O)C3CC12.Cl (stereo not given),1.021 ± 0.0019
9,C[C@H]1c2cccc(O)c2C(=O)C2=C(O)[C@]3(O)C(=O)[C@@H](C(N)=O)C(=O)[C@@H](N(C)C)[C@@H]3[C@@H](O)[C@@H]21,0.97 ± 0.064
10,C=CC1=C(C(=O)O)N2C(=O)[C@@H](NC(=O)/C(=N\O)c3csc(N)n3)[C@H]2SC1,1 ± 0.028
11,COC1=C(OC)C(=O)C(CCCCCCCCCC[P+](c2ccccc2)(c2ccccc2)c2ccccc2)=C(C)C1=O,0.344 ± 0.24
12,CCC1OC(=O)C(C)C(=O)C(C)C(OC2OC(C)CC(N(C)C)C2O)C(C)(OC)CC(C)C(=O)C(C)C2N(CCCCn3cnc(-c4cccnc4)c3)C(=O)OC12C (stereo not given),0.741 ± 0.33
13,CC(C)(ON=C(C(=O)NC1C(=O)N2C(C(=O)[O-])=C(C[n+]3ccccc3)CSC12)c1csc(N)n1)C(=O)O (stereo not given),0.704 ± 0.14
14,NC[C@H]1O[C@H](O[C@H]2[C@H](O)[C@@H](O[C@H]3O[C@H](CO)[C@@H](O)[C@H](N)[C@H]3O)[C@H](N)C[C@@H]2N)[C@H](N)[C@@H](O)[C@@H]1O,0.9682 ± 0.0015
15,Cc1ccc(S(=O)(=O)O)cc1.NC1CCN(c2nc3c(cc2F)c(=O)c(C(=O)O)cn3-c2ccc(F)cc2F)C1.O (stereo not given),0.988 ± 0.17
16,NC(=O)[C@@H]1CC[C@@H]2CN1C(=O)N2OS(=O)(=O)O,1.04 ± 0.022
17,Cl.Cl.N=C(NCCCCCCNC(=N)NC(=N)Nc1ccc(Cl)cc1)NC(=N)Nc1ccc(Cl)cc1,0.901 ± 0.04
18,CCC1OC(=O)C(C)C(OC2CC(C)(OC)C(O)C(C)O2)C(C)C(OC2OC(C)CC(N(C)C)C2O)C(C)(O)CC(C)CN(C)C(C)C(O)C1(C)O (stereo not given),0.998 ± 0.082
19,Cc1c(N)nc([C@H](CC(N)=O)NC[C@H](N)C(N)=O)nc1C(=O)N[C@H](C(=O)N[C@H](C)[C@@H](O)[C@H](C)C(=O)N[C@H](C(=O)NCCc1nc(-c2nc(C(=O)NCCCNCCCCN)cs2)cs1)[C@@H](C)O)[C@@H](O[C@@H]1O[C@@H](CO)[C@@H](O)[C@H](O)[C@@H]1O[C@@H]1O[C@H](CO)[C@@H](O)[C@H](OC(N)=O)[C@@H]1O)c1c[nH]cn1,1.006 ± 0.0098
20,CCCC[P+](CCCC)(CCCC)Cc1ccc(NC(=O)[C@@H](Cc2ccc3ccccc3c2)N=C(NC2CCCCC2)NC2CCCCC2)cc1,0.817 ± 0.36
